The source of these data is the supplement of paper PMC6555819.

The assay relates to VDR:RXRa (NR concentration 270 nM, RXRa partner concentration 90 nM). Description: PBM binding z-score (relative to random genomic background probes); higher = stronger binding; sequences stand for … in GC…GCGATTGACAGCGTAGAATGAAGG
The procedure: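 Protein-binding microarray (Agilent 4x180K custom design, double-stranded 60-nt probes: 5' GC cap, 34-nt variable region, 24-nt constant primer region; full probe sequence given). Purified or IVT nuclear receptor:RXRα heterodimers (3:1 NR:RXRα, mostly 270:90 nM) or homodimers were incubated for 1 h in PBS with 2% milk and no ligand, then detected with Alexa488 antibodies. Fluorescence from o1-orientation probes (~5 replicates averaged) was converted to z-scores against 500 random hg19 background probes. Variable regions are seed direct-repeat (DR0–DR5) sites, all their single-nucleotide variants and half-site ablations.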
ATCGGAAGGTCGAGGTGAGTATAGAGAAAGGGAA had a PBM binding z-score of 1.31.

For TAGCCTCGGTCATTCAGGGGCCAGTATAGAAAGC, the PBM binding z-score was determined as 0.169. GATTCAGGGTCAGCTAGAGGCCAGAGTATGGAAA: the PBM binding z-score came out at 4.09. The figure for ATATGTAGGTTAGGGTCATTCTGAAAGTAGGGAA is 4.44.

Regarding GATACAGAGTCAGCTAGAGGCCAGAGTATGGAAA, the PBM binding z-score was -0.601. The figure for GCTGCTAGGTCAGGTTGGTCTGCTAACGGGTACG is 0.509; for CTATGTAGGTTAAGGGGGTCATTTAGTTTGAAAG it is 7.32; for CGTCCAAGGTCATAGGAGGTCACTGAAGACAGAT it is 7.05.

The sequence CATACAGGGTCCGCTAGGCCAGAGTAGGGACGGC gave a PBM binding z-score of -0.537.

In the case of AGATGTAGGTTAGGGTCATTCAGAAAGTAGGGAA, the PBM binding z-score worked out at 4.32. TAGCCTAGGTGATTGGGCCAGTATAGTACGCATC gave a PBM binding z-score of -0.57.

The sequence GATACAGGGTCATCTAGAGGCCAGAGTATGGAAA registered a PBM binding z-score of 5.14.

In the case of ATCGAACGGTCGAGGTGAGTATAGAGAAAGGGAA, the PBM binding z-score is -0.335.

In the case of TCTAGTTGGTCACGGAGGTCACACGCGACGGGTA, the PBM binding z-score is 5.87. Take AGACAAAGTTCAGGACGAGGTAACGTAAAGCACG: the PBM binding z-score came to 2.91. The figure for ATAGGTAGGTTAGGGTCATTCAGAAAGTAGGGAA is 5.05; for TCTAGGAGGACACGAAGGTCAGAGCTTTCCAGAG it is 2.25.

Consider CGAACTAAGTCATCCAGGACAGTGAATACATTGA, for which the PBM binding z-score was 0.524. Turning to CCTACAGGGCCAAGGTCATTGATCAGTCAAAGCA, the PBM binding z-score came to 3.39. On to CGAACTAGGTCACCAGGATAGTGAAGAGGTTGGA, for which the PBM binding z-score is 1.93. The figure for CGTCCAAGGTCAATGTTAGGTCAGTGAAAGCATT is 4.92; for TAGCCTAAGTCATGGGCCAGTATACCACGCGAAC it is -0.25. The figure for ATTTGTAGGTTAGGGTCATTCAGAAAGTAGGGAA is 4.81. The figure for AATACAGGGTCACTAGGTCAGAGTAGGTACGAAT is 5.25; for CGAACTAGGTCAAAGGAGAGTGAAAGGCGACGTA it is 0.961.

Take CTAACTAGGTCACGAAAGGTCAAAGTCGAATGAC: the PBM binding z-score is 6.76. On to CGTCCAAGGTCAACAGGTCAGTGAAAGCGACGTG, for which the PBM binding z-score was determined as 5.16. In turn, TCTCGGAGGACACGAAGGTCAAAGCTTTCCAGAG registered a PBM binding z-score of 3.87. In turn, CCTTACGGGTCACTCTAGGTTATAGCATCGGAGT had a PBM binding z-score of 3.67. Sequence TAGCCTAGGTCAGATCGGGGCAGTATACGCTATA showed a PBM binding z-score of 1.56.

In turn, CAAACTAGGTCACCGGAAGGTCAAAGTTCGCATG returned a PBM binding z-score of 6.38. For CCTGCTAGGACAATGGTCAGCTAAAGCAGCTCGC, the PBM binding z-score was -0.832. The figure for ATCGAAGGGTCGAAGGTGAGTATACCCACCCGAA is 1.66; for ATATGTAGATTAGGGTCATTCAGAAAGTAGGGAA it is 4.06. On to CTATGTAGGTTAAGGGGGTCACTCAGTTTGAAAG, for which the PBM binding z-score was 7.21. For the sequence CCTTACGGGTCAGGGTTATAGCACGGGTGGTACG, the PBM binding z-score was found to be 2.26. ACTAGTTGGTCACCTGAGGTCACACACAATTCGG showed a PBM binding z-score of 5.23.

For CCGACTGGGGCAAAGGTTACCACACTCAGTACGA, the PBM binding z-score was found to be 1.81. The sequence ATCGAAAGGTCGTCGAGGTGAGTATACACCGTTT came in with a PBM binding z-score of 5.7. In turn, TCGAGTATGTTACGGGGGCATTCAGGGATGAAGA displayed a PBM binding z-score of 3.48.
